Hit rate of the full screen: of about 220,000 compounds, about 710 (0.32%) were called active. The entries come from a sample that favours actives as a whole. Values without a mark were called inactive. Cut-off read from the data, not from the text of the source: active = binding response below about 49% or above about 150%; inactive = in between.

For this experiment, the target named is Guanine nucleotide-binding protein G(o) subunit alpha (Homo sapiens) (UniProt P09471). In words: RGS4-Galphao interaction inhibitors and enhancers – biochemical, multiplexed bead flow cytometry, primary screen (AID 1415).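 Note: fluorescent Galphao activated with aluminum fluoride binding bead-coupled RGS4.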 To be noted: at 10 µM, actives lie on both sides. For orientation: Flow cytometry measures light scatter and fluorescence of single cells or particles in a stream.
Sequence of Guanine nucleotide-binding protein G(o) subunit alpha (Homo sapiens) (P09471 whole entry, looked up): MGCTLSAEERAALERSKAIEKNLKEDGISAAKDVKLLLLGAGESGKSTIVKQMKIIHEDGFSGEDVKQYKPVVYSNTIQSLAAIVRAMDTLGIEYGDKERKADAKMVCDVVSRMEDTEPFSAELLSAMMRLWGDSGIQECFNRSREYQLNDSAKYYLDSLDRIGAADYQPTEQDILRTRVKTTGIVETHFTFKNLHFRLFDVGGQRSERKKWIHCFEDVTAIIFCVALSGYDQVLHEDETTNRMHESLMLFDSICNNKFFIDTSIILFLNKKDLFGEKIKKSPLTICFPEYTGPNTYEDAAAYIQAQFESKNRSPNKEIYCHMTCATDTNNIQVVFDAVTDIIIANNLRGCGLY
With `Cc1c(C(=O)Nc2ccccc2Cl)oc2ccc(S(=O)(=O)N3CCC4(CC3)OCCO4)cc12`, the binding response (% of control) is 106%. For the molecule `Cc1ccc(S(=O)(=O)N(C)CC(=O)N2CCc3ccccc32)cc1`, the binding response (% of control) was 104%. As for `COc1cc(NS(=O)(=O)c2ccc(NC(=O)c3ccc(S(=O)(=O)N4CCCCC4)cc3)cc2)ncn1`, the binding response (% of control) was 107%.

`COc1ccc(OC)c(-n2c(-c3ccn[nH]3)n[nH]c2=S)c1`: the binding response (% of control) was 96.7%. For `COc1cc(C(=O)OCc2ccc([N+](=O)[O-])cc2)cc(OC)c1OC`, the binding response (% of control) is 98.2%. The value for `CSc1ccc(/C=C/C(=O)NC23CC4CC(CC(C4)C2)C3)cc1` was 99.9%; that for `CCOC(=O)c1ccc(NC(=O)c2nc[nH]c2C(=O)N[C@@H](CCCCNC(=O)OC(C)(C)C)C(=O)OC(C)(C)C)cc1` was 96.7%; that for `N#Cc1ccc(CSc2nnc3ccccn23)cc1` was 101%. The value for `COCCNC(=S)N/N=C/c1c(C)[nH]c2ccccc12` was 159% [activator] (active); that for `COc1ccc(CC(=O)N/N=C(\C)c2ccccn2)cc1` was 91.7%. For the molecule `O=C(Nc1ccc(F)cc1)C1CCN(C(=O)c2ccc([N+](=O)[O-])cc2)CC1`, the binding response (% of control) is 99.8%.

As for `FC(F)Oc1ccccc1C1CC(c2ccc(Br)s2)Nc2ncnn21` (configuration not stated), the binding response (% of control) is 187% [activator] (active). The value for `COc1ccc(OC)c(/C=N/NC(=O)CSc2nnc(C)n2-c2ccccc2)c1` was 96.1%. For `Cc1onc(-c2ccccc2)c1C(=O)N=C(N)c1ccc(Cl)cc1`, the binding response (% of control) was 104%. As for `COc1cc(OC)nc(NC(=O)CCl)n1`, the binding response (% of control) was 101%. Next, `COc1ccc(Cl)cc1C(=O)NNC(=S)NC(=O)/C=C/c1ccco1`: 104%. The value for `CN(c1ccccc1)c1ccc(/C=c2\s/c(=C(/C#N)C(=O)C(C)(C)C)n(Cc3ccco3)c2=O)cc1` was 566% [activator] (active). Take `CC(=O)Nc1ccc(/C=N/NC(=O)c2cccs2)cc1`: the binding response (% of control) was 99.4%. Take `O=S(=O)(NC(=S)Nc1ccccc1)c1ccc(F)cc1`: the binding response (% of control) is 103%. Next, `CCN(CC)c1ccc(S(=O)(=O)N2CCOCC2)cc1NC(=O)CSc1cccc[n+]1[O-]`: 91.7%.

As to `C=CCc1cccc2cc(C(=O)Nc3ccc(NC(C)=O)cc3)c(=O)oc12`, the binding response (% of control) is 102%. Turning to `COc1ccc(C2=NOC(COC(=O)c3ccc4ccccc4n3)C2)cc1` (configuration not stated), the binding response (% of control) is 99.3%. The value for `N#Cc1nc(-c2ccc(OCc3ccccc3)cc2)oc1NCCCN1CCOCC1` was 100%; that for `CCOc1ccc(-c2c(C)n([O-])c3c([n+]2=O)CCCC3)cc1` was 102%; that for `O=C(COc1ccc(Cl)cc1)N1CCN(c2cccc(C(F)(F)F)c2)CC1` was 101%. On to `CC(OC(=O)c1ccc2ccccc2n1)C(=O)c1ccccc1` (configuration not stated), for which the binding response (% of control) is 103%.

Regarding `COc1cccc(C(=O)NCCSc2ccc(Br)cc2)c1`, the binding response (% of control) is 19.5% (active). Next, `OCCC1CN(Cc2cccc(OC3CCCC3)c2)CCN1Cc1ccsc1` (configuration not stated): 100%; `CCCC1C(c2ccccc2)C(C#N)(C#N)C2(C#N)CC1(N)NC2=O` (configuration not stated): 162% [activator] (active). On to `CCC(=O)Nc1cccc(C2=NOC3(C2)C[C@@H](C(N)=O)N(C(=O)c2cc([N+](=O)[O-])cc([N+](=O)[O-])c2C)C3)c1` (some centres not stated), for which the binding response (% of control) is 96%. `C/C(=N\NC(=S)NC(C)C)c1ccc(C(C)(C)C)cc1`: the binding response (% of control) is 102%. Next, `O=C(NCc1ccc2c(c1)OCO2)C12CC3CC(CC(C3)C1)C2`: 98.9%. The value for `Cc1cnc(C(=O)OCC(=O)N2CCc3ccccc32)cn1` was 104%. Next, `COc1c(O)cc2oc(-c3ccc(O)c(O)c3)cc(=O)c2c1O`: 90.8%. `CCOC(=O)c1ccc(NC(=O)c2nc[nH]c2C(=O)NCc2ccccc2)cc1`: the binding response (% of control) is 103%. Turning to `O=C(c1ccc(Br)o1)N(c1ccccn1)C1CCCCC1`, the binding response (% of control) was 92.3%. Turning to `COc1ccc(CC(=O)n2nc(-c3cccnc3)nc2N)cc1`, the binding response (% of control) was 96.8%. As to `Cc1ccc(N2C(=O)C3CC3C2=O)cc1` (configuration not stated), the binding response (% of control) was 100%.

`COC(=O)c1c(C(=O)OC)c(-c2cccc(C)c2)n2c1CS(=O)C2` (configuration not stated): the binding response (% of control) is 91.5%. Next, `CCOC(=O)N1CCN(C(=O)COc2ccc(Cl)cc2C)CC1`: 102%; `Cn1c(CC2Sc3ccccc3NC2=O)nnc1SCC(=O)c1ccc(Cl)cc1` (configuration not stated): 88.2%. On to `Oc1ccc(N=Nc2nccs2)c(O)c1`, for which the binding response (% of control) is -21.6% (active). Turning to `Cc1cc2nc(C)n(CCCNC(=O)Nc3ccccc3)c2cc1C`, the binding response (% of control) was 158% [activator] (active).

On to `CCN(C(=O)COC(=O)c1cc(S(=O)(=O)N2CCc3ccccc32)ccc1OC)C1CCS(=O)(=O)C1` (configuration not stated), for which the binding response (% of control) was 104%.

In the case of `CCCCCCCN=C(C)c1ccccc1O`, the binding response (% of control) was 103%. In the case of `Cc1cc(=O)n2[nH]c(-c3sccc3-n3c(C)ccc3C)cc2n1`, the binding response (% of control) is 50.1% (active).

Take `Cc1cc(N2CCOCC2)nc(-c2ccc(Br)cc2)n1`: the binding response (% of control) was 95.9%.
